From PubChem BioAssay AID1159580 (chemical genetic matrix, 2015)
“And” between values parts separate entries of the source, which are not always exact repeats. Equal values may be shown once. Out of some 5,500 compounds screened, about 2,000 (36%) were called active. Roughly 18% stayed inconclusive and do not appear here. Rule as the data show it: active = normalized growth mostly below about 0.91 (no sharp cut-off); inconclusive = no clear call, values can overlap the other calls; inactive = mostly above about 0.92. The list shows a part of the results.

Assay: chemical genetic growth profiling, strain panel (AID 1159580);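 also: tested at 20 µM; growth read once vehicle control cultures reached saturation at 30 °C; 1 = growth at the plate median or of vehicle wells; lower values mean less growth of the strain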
Settings: S. cerevisiae deletion strains, growth OD

Measured: normalized growth

COS(C)(=O)=O
inactive: locus YAL013W, strain DEP1, hits give low values 1 | locus YAL021C, strain ccr4, hits give low values 0.997 | locus YAL026C, strain drs2, hits give low values 1 | locus YAL030W, strain snc1, hits give low values 0.996 | locus YBL061C, strain skt5, hits give low values 0.992 | locus YBR009C, strain hhf1, hits give low values 1 | locus YBR021W, strain FUR4, hits give low values 1 | locus YBR023C, strain chs3, hits give low values 0.994 | locus YBR171W, strain sec66, hits give low values 0.978 | locus YBR229C, strain ROT2, hits give low values 1.01 | locus YBR231C, strain swc5, hits give low values 0.969 | locus YBR279W, strain paf1, hits give low values 1 | locus YCL011C, strain gbp2, hits give low values 1.02 | locus YCL016C, strain dcc1, hits give low values 1 | locus YCL029C, strain bik1, hits give low values 1.02 | locus YCL069W, strain vba3, hits give low values 1 | locus YCR088W, strain abp1, hits give low values 0.993 | locus YDL005C, strain med2, hits give low values 0.979 | locus YDL035C, strain GPR1, hits give low values 1.02 | locus YDL040C, strain nat1, hits give low values 0.993 | locus YDL074C, strain BRE1, hits give low values 0.986 | locus YDL101C, strain DUN1, hits give low values 1 | locus YDL134C, strain PPH21, hits give low values 1 | locus YDL185W, strain tfp1, hits give low values 1.01 | locus YDL192W, strain arf1, hits give low values 1.01 | locus YDR001C, strain nth1, hits give low values 0.997 | locus YDR069C, strain doa4, hits give low values 1.01 | locus YDR101C, strain arx1, hits give low values 1.01 | locus YDR137W, strain rgp1, hits give low values 1.02 | locus YDR150W, strain NUM1, hits give low values 1 | locus YDR159W, strain sac3, hits give low values 0.944 | locus YDR162C, strain NBP2, hits give low values 0.993 | locus YDR195W, strain ref2 0.948 | locus YDR297W, strain sur2, hits give low values 0.982 | locus YDR318W, strain mcm21, hits give low values 1.03 | locus YDR334W, strain swr1, hits give low values 0.988 | locus YDR335W, strain msn5, hits give low values 1 | locus YDR388W, hits give low values 1.01 | locus YDR392W, strain spt3, hits give low values 0.947 | locus YDR502C, strain sam2, hits give low values 0.994 | locus YEL003W, strain gim4, hits give low values 0.989 | locus YEL037C, strain rad23, hits give low values 1 | locus YEL061C, strain CIN8 (second series), hits give low values 0.998 | locus YEL061C, strain CIN8, hits give low values 1.01 | locus YER015W, strain faa2, hits give low values 1.02 | locus YER016W, strain bim1, hits give low values 0.98 | locus YER110C, hits give low values 1.02 | locus YER111C, strain swi4, hits give low values 0.998 | locus YER155C, strain BEM2 (second series), hits give low values 0.976 | locus YER155C, strain BEM2, hits give low values 1.01 | locus YER167W, strain BCK2, hits give low values 1.02 | locus YFR010W, strain ubp6, hits give low values 0.995 | locus YGL078C, strain dbp3, hits give low values 0.999 | locus YGL086W, strain mad1, hits give low values 1.02 | locus YGL167C, strain pmr1, hits give low values 0.997 | locus YGL173C, strain kem1, hits give low values 1 | locus YGL227W, strain vid30, hits give low values 0.978 | locus YGL240W, strain doc1, hits give low values 0.957 | locus YGL248W, strain PDE1, hits give low values 1 | locus YGL253W, strain hxk2, hits give low values 1 | locus YGR078C, strain PAC10, hits give low values 0.986 | locus YGR135W, strain pre9, hits give low values 0.966 | locus YGR229C, strain SMI1, hits give low values 0.993 | locus YGR252W, strain gcn5, hits give low values 1.02 | locus YHR013C, strain ard1, hits give low values 1 | locus YHR027C, strain rpn1, hits give low values 0.983 | locus YHR030C, strain SLT2, hits give low values 1.01 and 1 | locus YHR079C, strain IRE1 (second series), hits give low values 1.02 | locus YHR079C, strain IRE1, hits give low values 0.999 | locus YHR094C, strain hxt1, hits give low values 1.02 | locus YHR129C, strain ARP1, hits give low values 1.01 | locus YHR142W, strain chs7, hits give low values 1.01 | locus YHR200W, strain rpn10, hits give low values 1.02 | locus YIL066C, strain RNR3, hits give low values 1.04 | locus YIL073C, strain SPO22, hits give low values 1.09 | locus YIL125W, strain kgd1, hits give low values 1.02 | locus YIR030C, strain dcg1, hits give low values 1.02 | locus YJL092W, strain hpr5, hits give low values 1 | locus YJL095W, strain BCK1 (second series), hits give low values 0.995 | locus YJL095W, strain BCK1, hits give low values 1 | locus YJL115W, strain asf1, hits give low values 0.982 | locus YJL129C, strain trk1, hits give low values 0.971 | locus YJL134W, strain LCB3, hits give low values 1.01 | locus YJL154C, strain vps35, hits give low values 0.988 | locus YJL164C, strain tpk1, hits give low values 0.996 | locus YJL166W, strain qcr8, hits give low values 1 | locus YJL168C, strain set2, hits give low values 1.02 | locus YJL187C, strain SWE1 (second series), hits give low values 1 | locus YJL187C, strain SWE1, hits give low values 0.992 | locus YJR043C, strain POL32, hits give low values 1.03 | locus YJR066W, strain TOR1, hits give low values 0.974
